FMDV Renilla – shows antiviral activity in FMDV Renilla assay | Potency, µM (series often up to 57.5 µM), for the others: at the highest dose activity change, negative = inhibition, usual class: inhibitors | FMDV replicon cells, Renilla luciferase signal | actives 0.32% (n = 120,000) | AID 1745857; note: nearly all actives have a fitted effect of over 55% in size
FMDV FLuc – antivirals against foot and mouth disease virus; FMDV antiviral cell assay, firefly luciferase signal; Potency, µM (series often up to 57.5 µM), for the others: at the top dose activity change, negative = inhibition, most hits filed as inhibitors; actives 0.23% (n = 120,000); note: nearly all actives have a fitted effect of over 60% in size
The depositor's hits bear a star; ? = inconclusive; [ ] = another dose, or the depositor's remark. Rows were chosen to be rich in hits. Some 0.45% of all compounds tested hit in one or more screens of this group. Calls come from the whole dose curve. % is set by controls: 0 for no effect and ±100 for the full control effect; potency is the fitted concentration of half-maximal effect.

SMILES	FMDV Renilla	FMDV FLuc
CS(=O)(=O)c1ccc2nc(NC(=O)CS(=O)(=O)c3ccc(Cl)cc3)sc2c1	-8%	0%
Cc1ccc(S(=O)(=O)CCC(=O)N2CCN(c3nc4c(C)c(Cl)ccc4s3)CC2)cc1	-11%	-1%
CCOC(=O)c1[nH]c(C)c(C(=O)NCc2ccc(F)cc2)c1C	-5%	-17%
COc1cccc(Nc2c(-c3ccc(O)c(OC)c3)nc3ccc(Cl)cn23)c1	63%	0%
Cc1nc2sccn2c1-c1csc(Nc2cccc(Cl)c2C)n1	35µM*	?
COc1ccc(Nc2cc(C)nc(Nc3ccc(NC(=O)CC(C)C)cc3)n2)cc1	28µM*	?
CCNC(=O)NC(=O)C(C)N(C)Cc1cccs1 (stereo not given)	5%	14%
CC[N+](C)(CC)CC(C[N+](C)(CC)CC)OCc1ccccc1	8%	0%
COc1ccc(NC(=O)c2c(NCc3cccs3)sc3c2CCCCC3)c(OC)c1	170%	-6%
O=C(Nc1ccc2c3c(cccc13)CC2)c1ccc(Cl)cc1	7%	0%
N#Cc1ccc(NCCNC(=O)C2CCCCC2)nc1	32µM*	?
CNC(=O)c1ccccc1OCc1coc(-c2ccc(OC)cc2)n1	?	-11%
COc1ccc(C(=O)/C(=C\c2ccc(C)o2)c2nc3ccccc3o2)cc1	36%	83%
Cc1ccc2nc(NS(=O)(=O)c3ccc(Cl)cc3)c(Nc3ccc4c(c3)OCO4)nc2c1	-2%	23%
COc1ccc2[nH]c(C)c(CCNCc3cccc(F)c3)c2c1	36%	4%
COc1cc(OC)cc(-c2cc3nc(C)c(CCC(=O)NCc4ccccc4)c(C)n3n2)c1	-12%	?
CCCOc1ccc(/C(O)=C2\C(=O)C(=O)NC2c2ccc(C(C)(C)C)cc2)cc1 (stereo not given)	-15%	15%
O=C(c1ccc(Cl)cc1)N1CCN(c2nc3ccccc3s2)CC1	0%	13%
CCNC(=O)N1CCN(CCCC(c2ccc(F)cc2)c2ccc(F)cc2)CC1	?	14%[11.5 µM]
N#C/C(=C/c1ccccc1OC(F)F)C(=O)Nc1ccccc1Oc1ccccc1	19%	10%
N#Cc1c(NC(=O)c2nn(-c3ccccc3)c(=O)c3ccccc23)sc2c1CCCC2	1%	-4%
CCN1CCN(CCC(=O)Nc2sc(-c3ccccc3)cc2C(=O)OC)CC1	1%	-5%
CCN1CCN(Cc2nc3c(c(=O)n(C)c(=O)n3C)n2CCOC)CC1	-2%	-4%
CCCS(=O)(=O)c1ncc(Cl)c(C(=O)N(Cc2ccccc2)Cc2ccco2)n1	4%	22µM*
CC(C)c1cnc2c(c1SCC(=O)O)c(=O)n(C)c(=O)n2C	-4%	-14%
SMILES	FMDV Renilla	FMDV FLuc
Cc1ccc(CN(Cc2cc(=O)n3[nH]c(-c4cccc(C)c4)cc3n2)CC(C)C)cc1	25µM*	?
N#Cc1nc(-c2ccco2)oc1N1CCN(C(=O)c2ccccc2Cl)CC1	0%	-8%
Cn1c(=O)[nH]c(=O)c2c1nc(NCCO)n2Cc1cccc2ccccc12	-7%	-2%
CC(C)c1cnc2c(c1SCC(=O)c1ccc(Cl)cc1)c(=O)n(C)c(=O)n2C	25µM*	29%
CCN(C(=O)Cn1nc(-c2ccc(C)c(C)c2)ccc1=O)c1cccc(C)c1	-20%	-11%
COc1cc(C#N)ccc1OCc1ccc(Cl)cc1Cl	12%	20%
CCCCNC(=O)c1cccc(I)c1	5%	54%
CC(C)NC(=O)c1cccc2c1CCCN2Cc1nc(-c2cccc(Cl)c2)no1	25µM*	?
COc1ccc(Cn2c(C(=O)O)c(CNCc3ccccc3F)c3ccc(OC)cc32)cc1	0%	35µM*
Cc1ccc(-n2nnnc2CNS(=O)(=O)c2ccc(Cl)cc2)cc1C	163%	7%
O=C(c1ccc(N2CCCN(Cc3ccccc3)C2=O)cc1)N1CCN(c2ccccc2)CC1	-14%	?
Cc1cccc(COc2ccc(CNC(=O)c3nccnc3N)cc2)c1	14µM*	?
COc1cccc(C(=O)/C(=C/c2ccccn2)c2nc3ccccc3o2)c1	?	-105%
CNC(=S)NNC(=O)c1cc(F)cc(F)c1	-1%	-1%
CCc1ccc(-c2nc(SCC(=O)N3CCCC3c3ccc4c(c3)OCCCO4)n[nH]2)cc1 (stereo not given)	28µM*	?
C=CCNc1nc2c(c(=O)n(C)c(=O)n2C)n1Cc1ccccc1Cl	-19%	-14%
Cc1cccc(NC(=O)/C(C#N)=C/c2cc(C(C)(C)C)c(O)c(C(C)(C)C)c2)c1C	6.3µM*	?
Cc1ccc2nc(C)c(C(=O)N3CCN(Cc4ccccc4C)CC3)cc2c1	16µM*	16µM*
COc1cc(CN2CCC(C(O)(c3ccccc3)c3ccccc3)CC2)ccc1OCc1ccccc1	35µM*	?
Cc1ccc(NCc2nc3ccccc3n2CCOc2ccccc2C)cc1	55%	31%
COc1cc(C(=O)Oc2ccc3c(c2)CCC3)cc(Cl)c1OCC(C)C	-2%	-1%
O=C(Nc1nc(-c2ccncc2)cs1)c1ccc(S(=O)(=O)N2CCCCC2)cc1	-11%	5%
CC(CNC(=O)Cc1n[nH]c(=O)c2ccccc12)(c1ccccc1)c1ccccc1	0%	8%
O=C(Nc1ccc(F)c(Cl)c1)c1ccc(-c2ccccc2)cc1	11%	118%

Source: PubChem BioAssay (National Center for Advancing Translational Sciences (NCATS))
